Consider four compounds from PubChem BioAssay (EPA / NIEHS).

The nature of assay [1]: ATG_PBREM_CIS: Attagene CIS-FACTORIAL HepG2 Assay for human Phenobarbital-responsive Enhancer Module (PBREM) (AID 2282955). The settings on record: HepG2 PBREM cis-reporter, Attagene multiplexed transcription; actives raise or lower the signal. The procedure, abridged: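 HepG2 cells transiently transfected with multiple cis-regulated reporter units measure endogenous transcription factor activity; 24 h compound exposure. Reporter mRNA quantified by RT-PCR, fluorescent labelling, HpaI digestion and capillary electrophoresis; bidirectional fit versus DMSO.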

Assay [2] deals with Paired box protein Pax-6 (Homo sapiens) (UniProt P26367). Put plainly: ATG_Pax6_CIS: Attagene CIS-FACTORIAL HepG2 Assay for human Paired Box 6 (PAX6) (AID 2282956). The following applies: HepG2 CIS-FACTORIAL PAX6 reporter transcription, RNA readout; actives raise or lower the signal. The procedure, abridged: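 Multiplexed cis-reporter HepG2 system; 24 h treatment; reporter mRNA read by RT-PCR/CE fluorescence; bidirectional fit vs DMSO.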
Paired box protein Pax-6 (Homo sapiens), sequence (P26367 whole entry, looked up): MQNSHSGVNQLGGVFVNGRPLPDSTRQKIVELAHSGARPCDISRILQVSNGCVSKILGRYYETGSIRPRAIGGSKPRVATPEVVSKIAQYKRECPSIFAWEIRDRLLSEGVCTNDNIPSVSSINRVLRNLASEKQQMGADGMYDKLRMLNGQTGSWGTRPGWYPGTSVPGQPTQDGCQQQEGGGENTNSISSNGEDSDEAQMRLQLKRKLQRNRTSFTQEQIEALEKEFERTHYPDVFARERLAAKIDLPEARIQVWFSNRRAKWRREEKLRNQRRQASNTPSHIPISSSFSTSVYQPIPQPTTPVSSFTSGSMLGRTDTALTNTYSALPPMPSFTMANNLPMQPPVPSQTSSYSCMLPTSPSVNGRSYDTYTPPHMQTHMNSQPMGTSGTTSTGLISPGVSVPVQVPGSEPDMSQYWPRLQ

Assay [3] is described as follows: ATG_PXRE_CIS: Attagene CIS-FACTORIAL HepG2 Assay for human Pregnane X Receptor Element (PXRE) (AID 2282957). The settings on record: HepG2 Attagene CIS-FACTORIAL PXRE reporter, mRNA; actives raise or lower the signal. In outline:
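HepG2 cells transiently transfected with cis-element-driven multiplexed reporter units; after 24 h chemical exposure, reporter mRNA measured by RT-PCR, 6-FAM labelling, HpaI digestion and capillary electrophoresis. Bidirectional fitting relative to DMSO.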

Assay [4] can be described thus: ATG_PPRE_CIS: Attagene CIS-FACTORIAL HepG2 Assay for human Peroxisome Proliferator-activated Response Element (PPRE) (AID 2282958). The following applies: HepG2 PPRE cis-element reporter, Attagene transcription factor profiling; actives raise or lower the signal. In outline:
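HepG2 cells are transiently transfected with multiplexed cis-promoter reporter units to report endogenous PPAR activity. After 24 h dosing, reporter mRNA is read by RT-PCR and capillary electrophoresis. Fitting is bidirectional against DMSO.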

Assay [5] is described as follows: ATG_RORE_CIS: Attagene CIS-FACTORIAL HepG2 Assay for human RAR-related Orphan Receptor Element (RORE) (AID 2282959). The following applies: HepG2 Attagene cis-factorial RORE reporter, mRNA; actives raise or lower the signal. The procedure, abridged: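 HepG2 cells carrying transiently transfected cis-regulated reporter units; RORE-driven reporter mRNA quantified 24 h post-dosing by RT-PCR, 6-FAM primer extension, HpaI digestion and capillary electrophoresis. Bidirectional fit versus DMSO.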

Assay [6] is described as follows: ATG_Sox_CIS: Attagene CIS-FACTORIAL HepG2 Assay for human SRY-box transcription factor (SOX) (AID 2282960). The following applies: HepG2 Attagene cis-factorial SOX reporter, mRNA; actives raise or lower the signal. In outline:
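HepG2 cells transiently transfected with multiple cis-regulated reporter units, then dosed for 24 h. Reporter mRNA quantified by RT-PCR, fluorescent labelling, HpaI digestion and capillary electrophoresis; bidirectional fit versus DMSO.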

The target in assay [7] is Transcription factor Sp1 (Homo sapiens) (UniProt P08047). Put plainly: ATG_Sp1_CIS: Attagene CIS-FACTORIAL HepG2 Assay for human Specificity Protein 1 (Sp1) (AID 2282961). The following applies: HepG2 Sp1 cis-reporter transcription, actives raise or lower the signal. In outline: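 HepG2 cells transiently transfected with multiplexed cis-regulated reporter constructs, chemical exposure 24 h. Reporter mRNA quantified by RT-PCR with capillary electrophoresis; bidirectional fit relative to DMSO.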
Transcription factor Sp1 (Homo sapiens), sequence (P08047 whole entry, looked up): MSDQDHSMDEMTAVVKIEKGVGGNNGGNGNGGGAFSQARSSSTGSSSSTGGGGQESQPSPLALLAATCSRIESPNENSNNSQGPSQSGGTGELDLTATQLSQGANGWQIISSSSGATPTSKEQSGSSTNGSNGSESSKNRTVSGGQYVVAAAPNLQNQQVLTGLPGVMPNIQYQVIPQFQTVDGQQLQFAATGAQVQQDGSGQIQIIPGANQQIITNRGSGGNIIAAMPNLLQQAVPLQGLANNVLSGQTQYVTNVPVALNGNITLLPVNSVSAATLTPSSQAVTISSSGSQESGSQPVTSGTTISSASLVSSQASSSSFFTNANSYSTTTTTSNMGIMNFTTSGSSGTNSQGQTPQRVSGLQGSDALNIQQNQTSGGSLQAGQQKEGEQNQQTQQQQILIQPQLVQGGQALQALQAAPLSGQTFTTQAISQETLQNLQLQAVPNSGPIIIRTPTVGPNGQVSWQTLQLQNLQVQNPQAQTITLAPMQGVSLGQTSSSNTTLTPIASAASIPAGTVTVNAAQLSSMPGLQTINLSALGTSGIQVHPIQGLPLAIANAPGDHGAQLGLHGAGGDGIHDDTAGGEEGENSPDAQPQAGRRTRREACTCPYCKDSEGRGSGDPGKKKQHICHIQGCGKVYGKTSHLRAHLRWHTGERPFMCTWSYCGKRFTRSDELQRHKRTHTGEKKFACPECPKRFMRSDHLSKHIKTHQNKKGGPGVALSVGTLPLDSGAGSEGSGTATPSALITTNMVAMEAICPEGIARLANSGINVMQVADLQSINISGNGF

Assay [8] is described as follows: ATG_SREBP_CIS: Attagene CIS-FACTORIAL HepG2 Assay for human Sterol Regulatory Element Binding (SREBP) (AID 2282962). The settings on record: HepG2 Attagene cis-factorial SREBP reporter, mRNA; actives raise or lower the signal. In outline:
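mRNA induction of transfected cis-promoter reporters in HepG2 cells, 24 h post-dose. Detection: RT-PCR with 6-FAM-labelled products, HpaI digest, capillary electrophoresis. DMSO served as negative control and baseline.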

For assay [9], the target named is Signal transducer and activator of transcription 3 (Homo sapiens) (UniProt P40763). Put plainly: ATG_STAT3_CIS: Attagene CIS-FACTORIAL HepG2 Assay for human Signal Transducer and Activator of Transcription 3 (STAT3) (AID 2282963). The settings on record: HepG2, Attagene cis-factorial STAT3 reporter transcription; actives raise or lower the signal. In outline: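 HepG2 cells transiently transfected with multiple cis-element-driven reporter units report endogenous transcription factor activity. After 24 h compound exposure, reporter mRNA is measured by RT-PCR, 6-FAM labelling, HpaI digestion and capillary electrophoresis. Fitted bidirectionally versus DMSO.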
Signal transducer and activator of transcription 3 (Homo sapiens), sequence (P40763 whole entry, looked up): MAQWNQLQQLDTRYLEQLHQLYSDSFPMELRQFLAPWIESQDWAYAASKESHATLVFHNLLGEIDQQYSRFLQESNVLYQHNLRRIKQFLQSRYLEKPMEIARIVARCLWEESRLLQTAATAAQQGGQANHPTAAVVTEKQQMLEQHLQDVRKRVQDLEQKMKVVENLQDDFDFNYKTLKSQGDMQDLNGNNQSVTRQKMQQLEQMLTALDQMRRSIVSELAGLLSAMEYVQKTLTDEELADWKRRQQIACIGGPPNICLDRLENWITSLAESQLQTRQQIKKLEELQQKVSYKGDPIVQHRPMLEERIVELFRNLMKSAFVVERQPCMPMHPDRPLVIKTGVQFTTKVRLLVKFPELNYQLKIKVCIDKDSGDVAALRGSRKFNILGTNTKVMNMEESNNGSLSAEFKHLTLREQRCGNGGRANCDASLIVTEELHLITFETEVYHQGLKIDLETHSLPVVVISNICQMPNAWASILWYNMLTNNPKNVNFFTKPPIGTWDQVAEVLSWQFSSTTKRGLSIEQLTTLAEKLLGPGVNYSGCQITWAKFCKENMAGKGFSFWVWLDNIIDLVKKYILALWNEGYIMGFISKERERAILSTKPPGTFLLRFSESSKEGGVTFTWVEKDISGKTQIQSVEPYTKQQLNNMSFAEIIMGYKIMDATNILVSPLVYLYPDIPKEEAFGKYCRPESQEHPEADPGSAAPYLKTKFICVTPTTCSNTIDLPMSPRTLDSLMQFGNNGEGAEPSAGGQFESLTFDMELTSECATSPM

Assay [10] can be described thus: ATG_TA_CIS: Attagene CIS-FACTORIAL HepG2 Assay for human TA Basal Promoter (AID 2282964). The following applies: HepG2 Attagene CIS-factorial TA basal promoter reporter; actives raise or lower the signal. The procedure, abridged:
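Fluorescence from labelled RT-PCR reporter fragments, separated by capillary electrophoresis, gives the signal. Cells: HepG2 transiently carrying multiple reporter units, 24 h chemical dosing. Gain or loss relative to DMSO.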

Assay [11] in a line: ATG_TCF_b_cat_CIS: Attagene CIS-FACTORIAL HepG2 Assay for human T-Cell-Factor with beta-catenin (TCF/b-cat) (AID 2282965). The following applies: HepG2 TCF/beta-catenin cis-reporter transcription, actives raise or lower the signal. The procedure, abridged:
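HepG2, transient MRTU transfection, cis-element-driven reporters (endogenous TFs). 24 h compound exposure. Readout: reporter mRNA by RT-PCR + 6-FAM primer extension, HpaI digest, capillary electrophoresis. Gain/loss fit vs DMSO baseline.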

A short description of assay [12]: ATG_TAL_CIS: Attagene CIS-FACTORIAL HepG2 Assay for human TAL Basal Promoter (AID 2282966).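 Further: background control endpoint measuring basal TAL promoter reporter mRNA not a specific factor.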 The settings on record: HepG2 Attagene cis-factorial TAL promoter reporter; actives raise or lower the signal. In outline:
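HepG2 cells transiently transfected with multiplexed cis-promoter reporter units, dosed 24 h. Reporter mRNA quantified by RT-PCR, 6-FAM labelling, HpaI digestion and capillary electrophoresis; TAL basal promoter serves as background control, fitted bidirectionally versus DMSO.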

A short description of assay [13]: ATG_TGFb_CIS: Attagene CIS-FACTORIAL HepG2 Assay for human Transforming Growth Factor (TGF) (AID 2282967). The settings on record: HepG2 Attagene CIS TGFb reporter, mRNA transcription; actives raise or lower the signal. The procedure, abridged:
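Bidirectional fitting relative to DMSO gave the endpoint. Underlying data: reporter mRNA from HepG2 cells carrying transiently transfected cis-regulated reporter constructs, harvested 24 h after dosing and analyzed by RT-PCR and capillary electrophoresis.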

Assay [14] has as its target Estrogen receptor (Homo sapiens) (UniProt P03372). Put plainly: ATG_ERa_TRANS: Attagene TRANS-FACTORIAL HepG2 Assay for human Estrogen Receptor alpha (ERa) (AID 2282970; active means hit-call score of the fitted dose curve at least 0.9, where 1 is the maximum). The following applies: HepG2 Attagene TRANS ERa GAL4 reporter, mRNA. In outline:
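HepG2 cells transiently transfected with multiplexed GAL4-UAS reporter units read out chimeric NR-Gal4 activity. After 24 h compound exposure, reporter mRNA was quantified by RT-PCR, 6-FAM labeling, HpaI digestion and capillary electrophoresis, relative to DMSO.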

For assay [15], the target named is X-box-binding protein 1 (Homo sapiens) (UniProt P17861). The assay can be described thus: ATG_Xbp1_CIS: Attagene CIS-FACTORIAL HepG2 Assay for human X-box Binding Protein 1 (XBP1) (AID 2282972). The following applies: HepG2 XBP1 cis-element reporter, Attagene multiplex; actives raise or lower the signal. In outline: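 Fluorescence-labelled cDNA fragments from reporter transcripts, separated by capillary electrophoresis, give the signal. Source: HepG2 cells transfected with promoter-driven reporter units, harvested 24 h post-dose. DMSO served as reference for bidirectional curve fitting.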
X-box-binding protein 1 (Homo sapiens), sequence (P17861 whole entry, looked up, the tested form may be a part): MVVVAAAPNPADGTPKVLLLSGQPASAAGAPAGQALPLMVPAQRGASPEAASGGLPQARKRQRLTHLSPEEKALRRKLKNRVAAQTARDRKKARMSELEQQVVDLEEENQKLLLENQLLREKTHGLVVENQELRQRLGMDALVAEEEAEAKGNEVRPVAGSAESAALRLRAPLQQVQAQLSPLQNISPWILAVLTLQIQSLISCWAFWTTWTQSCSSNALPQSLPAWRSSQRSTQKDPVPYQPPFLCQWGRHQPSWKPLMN

In assay [16] the target is Androgen receptor (Homo sapiens) (UniProt P10275). Put plainly: ATG_AR_TRANS: Attagene TRANS-FACTORIAL HepG2 Assay for human Androgen Receptor (AR) (AID 2282973; active means hit-call score of the fitted dose curve at least 0.9, where 1 is the maximum). The following applies: HepG2 Attagene TRANS-FACTORIAL AR reporter transcription. The procedure, abridged: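 HepG2 cells transiently transfected with AR-Gal4 chimera and GAL4-UAS reporter units; chemical exposure 24 h. Reporter mRNA quantified by RT-PCR with fluorescent labelling and capillary electrophoresis; gain-of-signal fitted against DMSO.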
Androgen receptor (Homo sapiens), sequence (P10275 whole entry, looked up, the tested form may be a part): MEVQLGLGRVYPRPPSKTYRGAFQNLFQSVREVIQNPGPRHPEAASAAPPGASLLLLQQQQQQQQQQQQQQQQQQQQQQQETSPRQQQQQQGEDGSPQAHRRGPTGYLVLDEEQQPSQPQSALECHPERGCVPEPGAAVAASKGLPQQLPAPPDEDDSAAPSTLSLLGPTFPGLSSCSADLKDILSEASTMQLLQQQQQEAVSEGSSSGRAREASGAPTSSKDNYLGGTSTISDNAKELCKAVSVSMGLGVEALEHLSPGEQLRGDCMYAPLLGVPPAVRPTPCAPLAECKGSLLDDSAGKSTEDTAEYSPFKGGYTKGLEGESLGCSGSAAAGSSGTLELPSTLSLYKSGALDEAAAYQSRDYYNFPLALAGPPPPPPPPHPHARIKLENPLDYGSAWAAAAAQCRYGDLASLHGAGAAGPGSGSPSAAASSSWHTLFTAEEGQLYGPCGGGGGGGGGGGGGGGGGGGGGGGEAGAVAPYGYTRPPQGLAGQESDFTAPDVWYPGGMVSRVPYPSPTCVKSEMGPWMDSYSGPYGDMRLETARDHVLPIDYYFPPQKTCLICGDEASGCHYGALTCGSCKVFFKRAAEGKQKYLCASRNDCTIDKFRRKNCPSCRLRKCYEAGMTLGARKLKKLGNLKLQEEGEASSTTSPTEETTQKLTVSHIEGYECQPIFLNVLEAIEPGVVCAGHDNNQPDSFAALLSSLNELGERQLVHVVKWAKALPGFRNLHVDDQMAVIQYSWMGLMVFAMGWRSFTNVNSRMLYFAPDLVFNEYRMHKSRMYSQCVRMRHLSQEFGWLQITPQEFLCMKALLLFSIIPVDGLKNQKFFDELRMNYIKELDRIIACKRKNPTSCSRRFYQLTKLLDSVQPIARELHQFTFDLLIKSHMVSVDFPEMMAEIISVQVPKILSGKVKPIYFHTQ

Assay [17] can be described thus: ATG_M_19_TRANS: Attagene TRANS-FACTORIAL HepG2 Assay for M19 Transcription Factor (Internal Marker) (AID 2282974; active means hit-call score of the fitted dose curve at least 0.9, where 1 is the maximum). The settings on record: HepG2 Attagene TRANS-FACTORIAL M19 internal marker reporter. In outline:
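HepG2 transiently transfected with GAL4-UAS multiplex reporter constructs, exposed 24 h; reporter RNA quantified by RT-PCR, 6-FAM labeling, HpaI digestion and capillary electrophoresis; internal background marker fitted upward versus DMSO.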

For assay [18], the target named is Steroid hormone receptor ERR1 (Homo sapiens) (UniProt P11474). Put plainly: ATG_ERRa_TRANS: Attagene TRANS-FACTORIAL HepG2 Assay for human Estrogen-Related Receptor alpha (ERRa) (AID 2282971; active means hit-call score of the fitted dose curve at least 0.9, where 1 is the maximum). The following applies: HepG2 Attagene TRANS reporter, ERRa transactivation. The procedure, abridged:
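HepG2 cells transiently transfected with GAL4-UAS reporter units and chimeric NR-Gal4 constructs; after 24 hour compound incubation, reporter mRNA quantified by RT-PCR, fluorescent labelling and capillary electrophoresis, gain of signal versus DMSO.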

Inconclusive results are not listed. Calls of active or inactive are those of the source. How the source made its calls, unless noted: active means hit-call score of the fitted dose curve at least 0.9, where 1 is the maximum; inactive means score below 0.9.

One may read the AC50 as the concentration at which the activity in the assay is half-maximal.

Estrogen receptor (Homo sapiens), sequence (P03372 whole entry, looked up, the tested form may be a part): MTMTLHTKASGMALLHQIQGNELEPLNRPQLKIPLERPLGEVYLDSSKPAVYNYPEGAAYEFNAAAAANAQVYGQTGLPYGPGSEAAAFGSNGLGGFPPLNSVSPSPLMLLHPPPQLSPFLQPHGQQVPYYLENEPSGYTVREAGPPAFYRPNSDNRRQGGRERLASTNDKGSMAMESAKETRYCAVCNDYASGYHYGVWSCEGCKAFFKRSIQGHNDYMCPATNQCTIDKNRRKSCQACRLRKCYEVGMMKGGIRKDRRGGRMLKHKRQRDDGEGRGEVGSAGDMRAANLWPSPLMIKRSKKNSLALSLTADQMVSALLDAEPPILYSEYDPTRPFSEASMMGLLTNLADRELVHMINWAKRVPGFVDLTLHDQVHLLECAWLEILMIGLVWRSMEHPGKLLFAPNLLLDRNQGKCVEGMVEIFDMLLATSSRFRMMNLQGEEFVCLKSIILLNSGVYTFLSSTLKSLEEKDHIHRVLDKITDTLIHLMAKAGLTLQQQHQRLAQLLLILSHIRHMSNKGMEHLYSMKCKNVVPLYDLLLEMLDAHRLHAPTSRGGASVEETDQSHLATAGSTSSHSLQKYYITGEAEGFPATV
Steroid hormone receptor ERR1 (Homo sapiens), sequence (P11474 whole entry, looked up, the tested form may be a part): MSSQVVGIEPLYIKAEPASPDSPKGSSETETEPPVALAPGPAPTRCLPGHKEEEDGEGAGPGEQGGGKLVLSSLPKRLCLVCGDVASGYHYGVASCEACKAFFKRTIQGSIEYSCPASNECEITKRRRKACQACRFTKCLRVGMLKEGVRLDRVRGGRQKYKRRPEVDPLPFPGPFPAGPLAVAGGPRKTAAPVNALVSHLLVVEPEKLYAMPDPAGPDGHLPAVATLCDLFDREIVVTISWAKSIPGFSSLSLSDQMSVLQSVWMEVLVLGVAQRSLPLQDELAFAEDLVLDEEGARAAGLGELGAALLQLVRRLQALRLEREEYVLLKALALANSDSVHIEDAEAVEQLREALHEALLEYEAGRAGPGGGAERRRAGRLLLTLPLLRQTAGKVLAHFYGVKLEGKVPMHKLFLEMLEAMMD

As for `CC(C)N1C(=O)N(c2ccccc2)CSC1=NC(C)(C)C`, the outcome in assay [1], in [2], in assay [4], in assay [5], in assay [6] and in assay [7] was inactive. Further, the compound was classed as inactive in [8], in assay [9], in assay [10], in assay [11], in assay [12] and in assay [13]. For the same compound, the compound was classed as inactive in assay [14], in assay [15], in assay [16] and in [17]. Besides, in [3], the AC50 was 0.666 µM (active).

`CC(C)=CC1C(C(=O)OCc2coc(Cc3ccccc3)c2)C1(C)C` (stereo not given): the AC50 was 14.6 µM (active) in assay [1], 5.63 µM (active) in [3], 11.2 µM (active) in assay [4] and 19.6 µM (active) in assay [14]. Moreover, the compound was classed as inactive in assay [2], in assay [5], in assay [6], in [7], in assay [8] and in [9]. The result in assay [10], in [11], in assay [12], in assay [13], in assay [15] and in assay [17] was inactive.

With `Cc1cc(C)nc(Nc2ccccc2)n1`, the AC50 is 50 µM (active) in assay [1], 16.7 µM (active) in assay [4] and 23 µM (active) in [8]. In addition, the result in [2], in assay [3], in [5], in assay [6], in assay [7] and in [9] was inactive. Also, the result in assay [10], in assay [11], in assay [12], in assay [13], in assay [14] and in assay [18] was inactive. The outcome in assay [15] was inactive.

Consider `COP(=S)(OC)SCn1nnc2ccccc2c1=O`, for which the AC50 in [1] is 36.3 µM (active); in assay [3], 5.87 µM (active); in assay [5], 31 µM (active); in [7] it was 32.5 µM (active); in [8], 19.8 µM (active); in assay [14] it was 45.4 µM (active). For the same compound, in [15], the AC50 was 18.7 µM (active). Also, the call in assay [2], in [4], in [6], in assay [9], in [10] and in assay [11] was inactive. Besides, the call in assay [12], in assay [13] and in assay [17] was inactive.
